# Data published in paper PMC7862700, “An all-to-all approach to the identification of sequence-specific readers for epigenetic DNA modifications on cytosine”.
# How the values were obtained:
# Test in all cases: DAPPL (digital affinity profiling via proximity ligation, sequencing); 10 mM Tris-HCl pH 7.5, 50 mM NaCl, 1 mM DTT, 4% glycerol, room temperature, 30 min; GST-TFs on glutathione beads, 16-mer random dsDNA library, 0.1% formaldehyde crosslink after washing; high values mean tight binding
# FLI1 = target: T1, FLI1 (Homo sapiens, UniProt Q01543 1-452); conditions: protein: recombinant; tags: N-terminal GST; dsDNA, one strand shown
# T1 sequence: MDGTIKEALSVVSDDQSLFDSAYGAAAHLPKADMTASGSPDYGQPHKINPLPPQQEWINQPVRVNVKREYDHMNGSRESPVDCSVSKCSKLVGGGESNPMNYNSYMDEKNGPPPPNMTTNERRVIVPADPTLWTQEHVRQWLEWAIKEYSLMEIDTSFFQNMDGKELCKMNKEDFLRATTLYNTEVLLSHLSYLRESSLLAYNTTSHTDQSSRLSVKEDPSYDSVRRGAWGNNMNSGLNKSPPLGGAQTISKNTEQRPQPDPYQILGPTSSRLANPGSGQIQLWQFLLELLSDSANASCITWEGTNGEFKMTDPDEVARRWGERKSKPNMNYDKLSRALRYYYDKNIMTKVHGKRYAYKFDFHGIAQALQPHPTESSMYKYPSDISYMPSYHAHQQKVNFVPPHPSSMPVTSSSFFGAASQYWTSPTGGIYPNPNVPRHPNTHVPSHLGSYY
# Outline: (§1)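 A tag-only sample was pooled with DNA-barcoded human transcription factors that had been expressed in yeast as GST fusions and captured on glutathione beads. The pools were incubated for 30 min at room temperature with 200 nmole of a random double-stranded 16-mer DNA library in Tris/NaCl/DTT/glycerol buffer, then washed, crosslinked with 0.1% formaldehyde, proximity-ligated (BsaI/T4 ligase, 1 h, 37 °C), PCR-amplified and sequenced on an Illumina NextSeq500. Binding signal is each hexamer's read frequency for a factor divided by its frequency for the tag-only sample.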
# ELK1 = target: T2, ELK1 (Homo sapiens, UniProt P19419 1-428); conditions: protein: recombinant; tags: N-terminal GST; dsDNA, one strand shown
# T2 sequence: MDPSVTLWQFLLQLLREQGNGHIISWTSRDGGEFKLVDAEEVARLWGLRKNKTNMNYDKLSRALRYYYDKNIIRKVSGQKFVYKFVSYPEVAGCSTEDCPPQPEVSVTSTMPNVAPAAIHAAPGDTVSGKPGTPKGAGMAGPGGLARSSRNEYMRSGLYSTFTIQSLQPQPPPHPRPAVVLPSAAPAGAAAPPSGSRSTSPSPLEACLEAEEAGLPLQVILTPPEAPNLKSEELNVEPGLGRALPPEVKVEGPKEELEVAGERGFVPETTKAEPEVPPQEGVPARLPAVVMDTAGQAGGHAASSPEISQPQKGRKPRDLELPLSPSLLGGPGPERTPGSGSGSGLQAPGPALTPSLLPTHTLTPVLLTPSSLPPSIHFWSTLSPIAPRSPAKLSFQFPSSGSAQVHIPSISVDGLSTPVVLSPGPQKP
# Outline: as §1
# GABPA = target: T3, GABPA (Homo sapiens, UniProt Q06546 1-454); conditions: protein: recombinant; tags: N-terminal GST; dsDNA, one strand shown
# T3 sequence: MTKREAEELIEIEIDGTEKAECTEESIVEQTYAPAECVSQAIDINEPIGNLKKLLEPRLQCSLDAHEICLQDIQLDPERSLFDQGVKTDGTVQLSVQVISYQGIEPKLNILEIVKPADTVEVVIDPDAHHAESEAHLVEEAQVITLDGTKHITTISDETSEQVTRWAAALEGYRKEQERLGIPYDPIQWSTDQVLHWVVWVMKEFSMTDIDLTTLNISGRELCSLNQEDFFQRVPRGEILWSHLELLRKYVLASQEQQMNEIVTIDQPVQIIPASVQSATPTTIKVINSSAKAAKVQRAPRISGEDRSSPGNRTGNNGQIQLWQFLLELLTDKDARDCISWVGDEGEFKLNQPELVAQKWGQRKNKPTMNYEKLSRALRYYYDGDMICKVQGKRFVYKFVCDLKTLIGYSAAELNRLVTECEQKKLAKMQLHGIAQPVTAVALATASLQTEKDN
# Outline: as §1
# ERG = target: T4, ERG (Homo sapiens, UniProt P11308 1-479); conditions: protein: recombinant; tags: N-terminal GST; dsDNA, one strand shown
# T4 sequence: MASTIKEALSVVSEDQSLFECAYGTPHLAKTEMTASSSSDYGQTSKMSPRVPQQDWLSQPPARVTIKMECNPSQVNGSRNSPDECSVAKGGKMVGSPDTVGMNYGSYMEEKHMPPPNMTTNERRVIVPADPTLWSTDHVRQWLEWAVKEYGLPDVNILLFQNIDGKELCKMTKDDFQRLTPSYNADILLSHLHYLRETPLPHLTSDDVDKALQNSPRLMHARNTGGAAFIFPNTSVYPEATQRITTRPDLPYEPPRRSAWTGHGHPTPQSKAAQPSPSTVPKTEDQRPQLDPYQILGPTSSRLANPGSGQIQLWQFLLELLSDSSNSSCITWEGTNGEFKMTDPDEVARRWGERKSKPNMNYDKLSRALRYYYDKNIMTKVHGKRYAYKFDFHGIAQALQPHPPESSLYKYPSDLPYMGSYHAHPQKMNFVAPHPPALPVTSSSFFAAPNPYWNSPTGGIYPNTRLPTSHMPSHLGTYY
# Outline: as §1
# ELF1 = ELF1 (Homo sapiens, UniProt P32519 1-619); conditions: protein: recombinant; tags: N-terminal GST; dsDNA, one strand shown
# Outline: as §1
# EHF = target: T5, EHF (Homo sapiens, UniProt Q9NZC4 1-300); conditions: protein: recombinant; tags: N-terminal GST; dsDNA, one strand shown
# T5 sequence: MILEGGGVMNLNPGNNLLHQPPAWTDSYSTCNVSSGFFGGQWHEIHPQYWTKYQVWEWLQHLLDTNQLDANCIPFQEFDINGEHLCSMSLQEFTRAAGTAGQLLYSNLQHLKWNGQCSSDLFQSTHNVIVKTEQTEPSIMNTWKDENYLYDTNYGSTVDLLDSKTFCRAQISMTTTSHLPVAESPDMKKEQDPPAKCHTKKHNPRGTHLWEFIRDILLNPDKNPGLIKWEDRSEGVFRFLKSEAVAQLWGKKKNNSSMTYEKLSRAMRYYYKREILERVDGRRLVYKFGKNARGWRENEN
# Outline: as §1
# SPI1 = SPI1 (Homo sapiens, UniProt P17947 1-270); conditions: protein: recombinant; tags: N-terminal GST; dsDNA, one strand shown
# Outline: as §1
# SPIB = SPIB (Homo sapiens, UniProt Q01892 1-262); conditions: protein: recombinant; tags: N-terminal GST; dsDNA, one strand shown
# Outline: as §1
# ELK3 = target: T6, ELK3 (Homo sapiens, UniProt P41970 1-407); conditions: protein: recombinant; tags: N-terminal GST; dsDNA, one strand shown
# T6 sequence: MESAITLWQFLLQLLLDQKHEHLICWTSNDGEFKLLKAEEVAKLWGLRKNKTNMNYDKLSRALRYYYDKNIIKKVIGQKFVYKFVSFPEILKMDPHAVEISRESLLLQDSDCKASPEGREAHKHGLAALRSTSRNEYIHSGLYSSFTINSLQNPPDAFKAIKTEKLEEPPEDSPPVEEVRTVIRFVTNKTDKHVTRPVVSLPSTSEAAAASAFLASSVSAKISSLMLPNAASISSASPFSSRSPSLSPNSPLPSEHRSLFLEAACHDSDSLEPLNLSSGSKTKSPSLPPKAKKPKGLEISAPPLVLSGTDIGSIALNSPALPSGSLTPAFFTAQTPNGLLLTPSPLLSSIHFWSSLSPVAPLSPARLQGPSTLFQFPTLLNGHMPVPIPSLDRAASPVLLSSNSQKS
# Outline: as §1
# FEV = target: T7, FEV (Homo sapiens, UniProt Q99581 1-238); conditions: protein: recombinant; tags: N-terminal GST; dsDNA, one strand shown
# T7 sequence: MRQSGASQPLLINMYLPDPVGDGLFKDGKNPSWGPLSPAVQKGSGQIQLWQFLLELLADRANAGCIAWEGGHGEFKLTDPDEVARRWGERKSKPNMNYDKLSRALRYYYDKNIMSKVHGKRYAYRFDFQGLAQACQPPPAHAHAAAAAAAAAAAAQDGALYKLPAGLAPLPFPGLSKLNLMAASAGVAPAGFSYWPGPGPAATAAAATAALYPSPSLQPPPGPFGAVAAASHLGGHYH
# Outline: as §1
# ETV5 = ETV5 (Homo sapiens, UniProt P41161 1-510); conditions: protein: recombinant; tags: N-terminal GST; dsDNA, one strand shown
# Outline: as §1
# HSF1 = HSF1 (Homo sapiens, UniProt Q00613 1-529); conditions: protein: recombinant; tags: N-terminal GST; chain copies: 3; dsDNA, one strand shown
# Outline: as §1
# SPIC = target: T8, SPIC (Homo sapiens, UniProt Q8N5J4 1-248); conditions: protein: recombinant; tags: N-terminal GST; dsDNA, one strand shown
# T8 sequence: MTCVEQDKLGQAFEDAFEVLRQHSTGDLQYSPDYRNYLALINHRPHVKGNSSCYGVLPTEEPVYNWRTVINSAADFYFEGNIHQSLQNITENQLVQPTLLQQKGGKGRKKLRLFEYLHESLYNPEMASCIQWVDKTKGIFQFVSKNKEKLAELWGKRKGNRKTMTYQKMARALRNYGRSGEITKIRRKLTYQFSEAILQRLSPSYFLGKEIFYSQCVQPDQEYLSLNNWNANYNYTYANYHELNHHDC
# Outline: as §1
# ELF4 = ELF4 (Homo sapiens, UniProt Q99607 1-663); conditions: protein: recombinant; tags: N-terminal GST; dsDNA, one strand shown
# Outline: as §1
# ELK4 = target: T9, ELK4 (Homo sapiens, UniProt P28324-2 1-405); conditions: protein: recombinant; tags: N-terminal GST; dsDNA, one strand shown
# T9 sequence: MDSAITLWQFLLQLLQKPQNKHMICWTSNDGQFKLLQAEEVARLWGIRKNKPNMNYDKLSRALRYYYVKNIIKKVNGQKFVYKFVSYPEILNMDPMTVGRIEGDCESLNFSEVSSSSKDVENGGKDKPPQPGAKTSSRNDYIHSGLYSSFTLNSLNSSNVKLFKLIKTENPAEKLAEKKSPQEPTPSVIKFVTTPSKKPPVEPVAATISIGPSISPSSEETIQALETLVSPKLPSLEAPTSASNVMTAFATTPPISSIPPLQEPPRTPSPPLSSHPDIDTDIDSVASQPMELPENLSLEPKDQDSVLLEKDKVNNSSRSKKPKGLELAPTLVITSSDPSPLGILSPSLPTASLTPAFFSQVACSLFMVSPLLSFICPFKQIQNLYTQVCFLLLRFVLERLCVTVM
# Outline: as §1
# ETV2 = target: T10, ETV2 (Homo sapiens, UniProt O00321 1-342); conditions: protein: recombinant; tags: N-terminal GST; dsDNA, one strand shown
# T10 sequence: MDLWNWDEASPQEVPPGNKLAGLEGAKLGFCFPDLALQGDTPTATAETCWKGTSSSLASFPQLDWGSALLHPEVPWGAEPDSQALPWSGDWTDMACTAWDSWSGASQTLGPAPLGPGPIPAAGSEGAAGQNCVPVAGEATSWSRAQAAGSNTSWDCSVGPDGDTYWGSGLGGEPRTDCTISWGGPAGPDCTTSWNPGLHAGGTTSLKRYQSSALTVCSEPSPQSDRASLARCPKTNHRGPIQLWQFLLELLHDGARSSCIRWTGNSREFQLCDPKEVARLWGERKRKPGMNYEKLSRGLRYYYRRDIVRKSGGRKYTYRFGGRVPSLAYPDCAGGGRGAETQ
# Outline: as §1
# ELF3 = target: T11, ELF3 (Homo sapiens, UniProt P78545 1-371); conditions: protein: recombinant; tags: N-terminal GST; dsDNA, one strand shown
# T11 sequence: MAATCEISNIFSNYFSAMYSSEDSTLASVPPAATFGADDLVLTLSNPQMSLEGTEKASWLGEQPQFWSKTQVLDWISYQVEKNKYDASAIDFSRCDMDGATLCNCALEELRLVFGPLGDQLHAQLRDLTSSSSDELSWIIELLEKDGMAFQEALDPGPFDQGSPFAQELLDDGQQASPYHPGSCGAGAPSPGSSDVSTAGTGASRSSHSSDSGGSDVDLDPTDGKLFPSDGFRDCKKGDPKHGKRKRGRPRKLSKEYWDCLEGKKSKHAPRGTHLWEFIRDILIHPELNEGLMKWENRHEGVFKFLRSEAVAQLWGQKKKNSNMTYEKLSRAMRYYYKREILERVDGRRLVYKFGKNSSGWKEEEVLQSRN
# Outline: as §1
# CRX = CRX (Homo sapiens, UniProt O43186 1-299); conditions: protein: recombinant; tags: N-terminal GST; dsDNA, one strand shown
# Outline: as §1
# ETV1 = ETV1 (Homo sapiens, UniProt P50549 1-477); conditions: protein: recombinant; tags: N-terminal GST; dsDNA, one strand shown
# Outline: as §1
# SPIB, sequence (Q01892 whole entry): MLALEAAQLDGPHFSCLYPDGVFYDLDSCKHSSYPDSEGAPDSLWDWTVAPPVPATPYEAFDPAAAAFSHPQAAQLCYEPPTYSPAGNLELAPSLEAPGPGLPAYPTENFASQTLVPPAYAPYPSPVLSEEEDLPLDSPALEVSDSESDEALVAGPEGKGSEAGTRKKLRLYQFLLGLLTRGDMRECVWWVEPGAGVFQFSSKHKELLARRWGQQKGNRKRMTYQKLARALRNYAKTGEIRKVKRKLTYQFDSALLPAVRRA
# ELF4, sequence (Q99607 whole entry): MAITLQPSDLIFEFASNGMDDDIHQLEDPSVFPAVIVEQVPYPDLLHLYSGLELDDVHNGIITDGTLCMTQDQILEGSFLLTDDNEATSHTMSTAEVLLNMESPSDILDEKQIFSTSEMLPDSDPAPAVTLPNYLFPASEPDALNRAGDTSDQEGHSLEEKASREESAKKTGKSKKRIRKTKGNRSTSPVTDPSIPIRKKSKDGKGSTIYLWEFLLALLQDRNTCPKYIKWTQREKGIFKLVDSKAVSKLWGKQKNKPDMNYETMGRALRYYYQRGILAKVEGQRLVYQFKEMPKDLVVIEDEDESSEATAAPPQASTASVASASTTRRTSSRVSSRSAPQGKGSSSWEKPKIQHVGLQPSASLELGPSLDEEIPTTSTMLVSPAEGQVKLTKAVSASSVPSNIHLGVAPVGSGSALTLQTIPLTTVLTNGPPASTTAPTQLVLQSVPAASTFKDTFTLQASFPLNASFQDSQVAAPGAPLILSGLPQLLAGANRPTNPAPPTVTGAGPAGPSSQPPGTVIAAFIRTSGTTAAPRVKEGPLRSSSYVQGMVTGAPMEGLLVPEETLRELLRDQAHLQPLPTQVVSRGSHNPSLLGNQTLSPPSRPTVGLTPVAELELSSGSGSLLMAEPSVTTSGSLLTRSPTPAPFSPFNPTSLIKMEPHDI
# ETV1, sequence (P50549 whole entry): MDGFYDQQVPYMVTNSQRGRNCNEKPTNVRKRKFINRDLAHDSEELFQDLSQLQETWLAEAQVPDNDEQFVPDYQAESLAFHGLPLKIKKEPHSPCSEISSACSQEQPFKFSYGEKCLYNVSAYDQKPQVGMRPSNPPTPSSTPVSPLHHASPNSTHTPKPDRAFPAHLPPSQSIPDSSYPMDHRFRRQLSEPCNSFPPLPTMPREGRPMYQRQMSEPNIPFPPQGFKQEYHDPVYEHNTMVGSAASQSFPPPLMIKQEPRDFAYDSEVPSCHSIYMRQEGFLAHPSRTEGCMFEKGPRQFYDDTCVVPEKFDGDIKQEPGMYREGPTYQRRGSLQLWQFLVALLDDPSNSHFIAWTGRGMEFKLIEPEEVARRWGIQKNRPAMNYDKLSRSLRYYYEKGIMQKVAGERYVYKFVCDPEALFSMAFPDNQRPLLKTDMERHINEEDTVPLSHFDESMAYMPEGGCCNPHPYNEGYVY
# CRX, sequence (O43186 whole entry): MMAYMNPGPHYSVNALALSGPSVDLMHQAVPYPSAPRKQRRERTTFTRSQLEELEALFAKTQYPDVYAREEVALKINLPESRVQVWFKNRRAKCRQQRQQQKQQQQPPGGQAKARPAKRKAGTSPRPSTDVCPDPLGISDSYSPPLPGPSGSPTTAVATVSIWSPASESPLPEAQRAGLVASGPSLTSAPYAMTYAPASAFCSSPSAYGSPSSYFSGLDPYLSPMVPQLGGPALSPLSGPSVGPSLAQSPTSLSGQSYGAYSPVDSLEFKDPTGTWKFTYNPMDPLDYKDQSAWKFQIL
# HSF1, sequence (Q00613 whole entry): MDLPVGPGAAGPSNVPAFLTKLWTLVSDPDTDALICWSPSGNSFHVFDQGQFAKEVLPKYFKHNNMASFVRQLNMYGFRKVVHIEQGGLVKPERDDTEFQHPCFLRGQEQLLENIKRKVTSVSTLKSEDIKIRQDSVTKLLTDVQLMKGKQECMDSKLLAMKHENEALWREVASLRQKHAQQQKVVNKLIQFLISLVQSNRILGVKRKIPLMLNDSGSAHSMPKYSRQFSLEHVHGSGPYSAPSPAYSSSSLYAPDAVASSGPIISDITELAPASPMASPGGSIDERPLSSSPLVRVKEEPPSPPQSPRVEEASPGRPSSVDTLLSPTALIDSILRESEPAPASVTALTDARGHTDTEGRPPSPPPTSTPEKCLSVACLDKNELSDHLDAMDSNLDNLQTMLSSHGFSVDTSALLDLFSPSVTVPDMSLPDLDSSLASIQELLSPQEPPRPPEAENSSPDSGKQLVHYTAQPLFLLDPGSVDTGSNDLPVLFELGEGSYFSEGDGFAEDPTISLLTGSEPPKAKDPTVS
# ETV5, sequence (P41161 whole entry): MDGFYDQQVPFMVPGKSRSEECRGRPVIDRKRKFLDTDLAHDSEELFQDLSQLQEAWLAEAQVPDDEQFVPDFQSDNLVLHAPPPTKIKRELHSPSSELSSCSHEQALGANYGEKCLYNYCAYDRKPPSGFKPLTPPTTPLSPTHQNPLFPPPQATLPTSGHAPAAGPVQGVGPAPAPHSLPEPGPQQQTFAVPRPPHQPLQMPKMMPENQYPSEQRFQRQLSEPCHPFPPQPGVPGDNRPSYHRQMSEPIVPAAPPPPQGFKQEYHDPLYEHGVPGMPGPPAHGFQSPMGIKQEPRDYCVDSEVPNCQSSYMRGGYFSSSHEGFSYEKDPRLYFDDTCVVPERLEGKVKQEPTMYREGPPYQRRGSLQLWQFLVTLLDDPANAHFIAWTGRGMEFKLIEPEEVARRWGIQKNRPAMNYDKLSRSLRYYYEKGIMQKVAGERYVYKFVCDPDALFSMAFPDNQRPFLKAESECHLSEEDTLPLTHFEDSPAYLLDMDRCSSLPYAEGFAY
# ELF1, sequence (P32519 whole entry): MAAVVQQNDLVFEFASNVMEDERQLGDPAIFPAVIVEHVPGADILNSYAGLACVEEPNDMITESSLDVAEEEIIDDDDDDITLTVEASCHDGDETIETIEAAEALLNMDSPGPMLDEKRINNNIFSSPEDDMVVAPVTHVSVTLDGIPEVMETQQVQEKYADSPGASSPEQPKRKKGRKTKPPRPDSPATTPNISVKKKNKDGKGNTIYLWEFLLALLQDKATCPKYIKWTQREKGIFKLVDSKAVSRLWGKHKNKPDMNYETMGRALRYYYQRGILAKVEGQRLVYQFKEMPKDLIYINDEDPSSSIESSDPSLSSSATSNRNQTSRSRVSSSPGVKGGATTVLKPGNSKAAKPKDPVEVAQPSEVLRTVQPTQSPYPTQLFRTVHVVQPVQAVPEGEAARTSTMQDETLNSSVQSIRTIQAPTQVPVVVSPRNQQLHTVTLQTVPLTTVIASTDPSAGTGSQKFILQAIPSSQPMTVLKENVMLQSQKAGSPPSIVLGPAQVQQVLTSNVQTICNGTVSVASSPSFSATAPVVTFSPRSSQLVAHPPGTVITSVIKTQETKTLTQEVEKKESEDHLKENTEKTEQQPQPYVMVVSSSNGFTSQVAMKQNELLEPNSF
sequence,measurement,setting,value
CGTCTT,binding signal,FLI1,"1.46 fold enrichment (6-mer frequency, TF over GST control)"
same,binding signal,ELK1,"1.43 fold enrichment (6-mer frequency, TF over GST control)"
same,binding signal,GABPA,"1.33 fold enrichment (6-mer frequency, TF over GST control)"
same,binding signal,ERG,"1.37 fold enrichment (6-mer frequency, TF over GST control)"
same,binding signal,ELF1,"1.35 fold enrichment (6-mer frequency, TF over GST control)"
same,binding signal,EHF,"1.41 fold enrichment (6-mer frequency, TF over GST control)"
same,binding signal,SPI1,"1.45 fold enrichment (6-mer frequency, TF over GST control)"
same,binding signal,SPIB,"1.5 fold enrichment (6-mer frequency, TF over GST control)"
same,binding signal,ELK3,"1.28 fold enrichment (6-mer frequency, TF over GST control)"
same,binding signal,FEV,"1.33 fold enrichment (6-mer frequency, TF over GST control)"
same,binding signal,ETV5,"1.37 fold enrichment (6-mer frequency, TF over GST control)"
same,binding signal,HSF1,"1.31 fold enrichment (6-mer frequency, TF over GST control)"
same,binding signal,SPIC,"1.38 fold enrichment (6-mer frequency, TF over GST control)"
same,binding signal,ELF4,"1.38 fold enrichment (6-mer frequency, TF over GST control)"
same,binding signal,ELK4,"1.21 fold enrichment (6-mer frequency, TF over GST control)"
same,binding signal,ETV2,"1.29 fold enrichment (6-mer frequency, TF over GST control)"
same,binding signal,ELF3,"1.56 fold enrichment (6-mer frequency, TF over GST control)"
same,binding signal,CRX,"1.5 fold enrichment (6-mer frequency, TF over GST control)"
same,binding signal,ETV1,"1.48 fold enrichment (6-mer frequency, TF over GST control)"
